These results are taken from PubChem BioAssay (NCATS).

Inconclusive results are not listed. Calls of active or inactive are those of the source. Calls come from the whole dose curve; as a rule, active = well fitted inhibition curve with a large enough effect; inconclusive = small, poorly fitted or top-dose-only effect; inactive = flat fitted curve, though single readings scatter.

Common to all, as to experiment: qHTS profiling for inhibitors of Plasmodium falciparum proliferation (AID 504749); note: nearly all actives have a fitted effect of over 60% in size
Common to all, as to settings: P. falciparum in erythrocytes, SYBR Green DNA, 72 h; series mostly up to 28.7 µM

For one test, the system named is P93_24. In outline: (§1)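 P. falciparum-infected erythrocytes (0.3% parasitemia, 2.5% hematocrit) incubated with compound 72 h at 37 C, 5% CO2. Parasite DNA detected by SYBR Green after lysis, overnight at room temperature; normalised to 0.29 uM artemisinin and DMSO.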
In a further test the test system is P94_40. In a few lines: as §1
The next test has as its system PAD. In outline:
as §1

The subject of another test is PC15. In a few lines:
as §1

The subject of another test is PC26. In a few lines:
as §1

The next test concerns PC49. In outline:
as §1

The next test relates to SC27B. In outline: as §1
The next test has as its system TAB113. In a few lines: as §1
A further test relates to TAB165. In a few lines:
as §1

A further test deals with TAB109. In outline:
as §1
Potency is the fitted concentration of half-maximal effect.

With `CCC(C)(Oc1ccc(C2(c3ccc(OC(C)(CC)C(=O)O)cc3)CCCCC2)cc1)C(=O)O` (stereo unspecified), the Potency entry in the test with P93_24, in the test on P94_40, in the test with PAD, in the test on PC15, in the test with PC26 and in the test on PC49 was “inactive” each time. The Potency result in the test with SC27B, with TAB113 and with TAB165 was “inactive” in each case.
On to `CNC[C@@H](O)[C@@H](O)[C@H](O)[C@H](O)CO`, for which the Potency result with P93_24, in the test on P94_40, with PAD, in the test on PC15, in the test with PC26 and in the test with PC49 was “inactive” in each case. The Potency entry in the test with SC27B, in the test on TAB109, with TAB113 and with TAB165 was “inactive” throughout.
Take `CN(C)CCc1c[nH]c2ccc(Cn3cncn3)cc12`: the Potency result in the test with P93_24, with P94_40, in the test on PAD, in the test with PC15, in the test on PC26 and in the test with PC49 was “inactive” throughout. Besides, the Potency entry in the test with SC27B, in the test on TAB113 and with TAB165 was “inactive” each time.
In the case of `CC(C)(S)[C@@H](N)C(=O)O`, the Potency entry in the test with P93_24, in the test on P94_40, in the test with PAD, with PC15, in the test with PC26 and in the test with PC49 was “inactive” each time. Also, the Potency result in the test on SC27B, with TAB109, in the test on TAB113 and in the test on TAB165 was “inactive” throughout.
With `CCCCCCCCCCCCCCCCCCCCCCO`, the Potency entry in the test on P93_24, with P94_40, in the test with PAD, in the test on PC15, in the test on PC26 and in the test with PC49 was “inactive” throughout. For the same compound, the Potency entry in the test with SC27B, in the test on TAB109, in the test on TAB113 and in the test on TAB165 was “inactive” in each case.
With `Cc1c(OCC(F)(F)F)ccnc1CS(=O)c1nc2ccccc2[nH]1` (stereo unspecified), the Potency result with P93_24, in the test on P94_40, with PAD, in the test on PC15, in the test on PC26 and with PC49 was “inactive” in each case. Moreover, the Potency result in the test on SC27B, in the test with TAB109, with TAB113 and in the test on TAB165 was “inactive” in each case.
On to `Cn1c(NCCN(CCO)CCCc2ccc([N+](=O)[O-])cc2)cc(=O)n(C)c1=O`, for which the Potency result in the test with P93_24, with P94_40, in the test with PAD, in the test with PC15, in the test with PC26 and in the test on PC49 was “inactive” throughout. The Potency entry with SC27B, in the test with TAB109, in the test with TAB113 and with TAB165 was “inactive” each time.
For `CN(C)C(=O)COC(=O)Cc1ccc(OC(=O)c2ccc(N=C(N)N)cc2)cc1`, the Potency result in the test with P93_24, with P94_40, with PAD, with PC15, in the test with PC26 and in the test on PC49 was “inactive” each time. The Potency entry in the test with SC27B, in the test on TAB109, in the test on TAB113 and in the test with TAB165 was “inactive” in each case.
Regarding `C[Se]CCC(N)C(=O)O` (stereo unspecified), the Potency entry in the test on P93_24, with P94_40, with PAD, in the test with PC15, with PC26 and with PC49 was “inactive” each time. In addition, the Potency entry in the test on SC27B, with TAB109, in the test with TAB113 and in the test on TAB165 was “inactive” each time.
Take `Clc1ccc(C(Cn2ccnc2)OCc2ccsc2Cl)c(Cl)c1` (stereo unspecified): the Potency is 2.24 µM (active) in the test on P93_24; 4.47 µM (active) in the test on P94_40; 1 µM (active) with PAD; 4.47 µM (active) in the test on PC15; 3.38 µM (active) with PC26; 4.47 µM (active) with PC49. The Potency in the test on SC27B is 2 µM (active); with TAB109 it was 5.01 µM (active); in the test with TAB113, 4.47 µM (active); in the test with TAB165 it was 1 µM (active).
In the case of `Oc1ccc(OCc2ccccc2)cc1`, the Potency result with P93_24, with P94_40, in the test on PAD, in the test on PC15, in the test on PC26 and in the test on PC49 was “inactive” throughout. For the same compound, the Potency entry in the test on SC27B, with TAB109, with TAB113 and in the test on TAB165 was “inactive” in each case.
`Cc1cc(=O)c2c(O)c3c(O)cc(=O)c4c3c3c(cc(O)c1c23)C(C)(C)C=4O`: the Potency in the test with P93_24 was 2.24 µM (active); in the test with P94_40, 2 µM (active); in the test with PAD it was 2.51 µM (active); in the test with PC15, 3.98 µM (active); with PC49 it was 7.94 µM (active); in the test on SC27B, 1.58 µM (active). Moreover, the Potency with TAB109 is 2.24 µM (active); with TAB113, 1.58 µM (active); in the test with TAB165, 1.78 µM (active).
As for `CC(S)C(=O)NCC(=O)O` (stereo unspecified), the Potency result in the test with P93_24, with P94_40, with PAD, in the test on PC15, in the test on PC26 and in the test on PC49 was “inactive” each time. Further, the Potency result with SC27B, in the test on TAB109, in the test with TAB113 and in the test on TAB165 was “inactive” each time.
As to `O=P(O)(O)C(O)(Cn1ccnc1)P(=O)(O)O`, the Potency entry with P93_24, in the test with P94_40, in the test with PAD, in the test on PC15, with PC26 and in the test on PC49 was “inactive” throughout. The Potency result with SC27B, in the test with TAB109, with TAB113 and in the test with TAB165 was “inactive” in each case.
For the compound `CC1(C)NC(=O)N(c2ccc([N+](=O)[O-])c(C(F)(F)F)c2)C1=O`, the Potency result with P93_24, in the test on P94_40, in the test on PAD, with PC15, in the test on PC26 and in the test on PC49 was “inactive” in each case. Moreover, the Potency entry with SC27B, in the test on TAB109, in the test on TAB113 and in the test on TAB165 was “inactive” in each case.
Regarding `COC(=O)C1=C(C)NC(C)=C(C(=O)OCCCN2CCC(c3ccccc3)(c3ccccc3)CC2)C1c1cccc([N+](=O)[O-])c1` (stereo unspecified), the Potency was 3.98 µM (active) with P93_24; 4.47 µM (active) with P94_40; 10 µM (active) in the test on PAD; 11.2 µM (active) with PC15; 6.01 µM (active) in the test with PC26; 3.55 µM (active) with SC27B. The Potency with TAB109 is 5.01 µM (active); with TAB113, 2.51 µM (active); in the test on TAB165, 2.82 µM (active).
For `C[C@]12CCC(=O)C=C1CC[C@@H]1[C@H]2[C@@H](O)C[C@@]2(C)[C@H]1CC[C@]2(O)C(=O)CO`, the Potency entry in the test on P93_24, in the test on P94_40, in the test on PAD, with PC15, in the test with PC26 and in the test with PC49 was “inactive” in each case. For the same compound, the Potency entry in the test with SC27B, in the test with TAB109, in the test on TAB113 and in the test on TAB165 was “inactive” in each case.
As for `CCCOc1ccc2nc(NC(=O)OC)[nH]c2c1`, the Potency result in the test on P93_24, with P94_40, in the test with PAD, in the test on PC15, in the test with PC26 and in the test with PC49 was “inactive” throughout. For the same compound, the Potency entry with SC27B, with TAB109, in the test on TAB113 and with TAB165 was “inactive” in each case.
`C=CCc1cc(OC)c(O)c(C(=O)NCCO)c1`: the Potency entry with P93_24, in the test on P94_40, in the test with PAD, in the test with PC15, with PC26 and in the test with PC49 was “inactive” in each case. The Potency result in the test with SC27B, in the test on TAB109, with TAB113 and in the test on TAB165 was “inactive” throughout.
